Experimental data reported in the supplement of paper PMC10646978.
± gives the standard deviation.

Experiments:
Details in all cases: modulator concentration 10 µM
[1] = system: RAW-Dual (murine macrophage reporter line); experiment: NF-kB reporter (SEAP) activity fold change vs agonist alone; higher = enhanced NF-kB activity
Procedure, shortened: (§1)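 RAW-Dual murine macrophage reporter cells were seeded at 50 000 per well in 384-well plates and pre-incubated 1 hour at 37 °C with compound pin-transferred to 10 μM final. After 1 hour, a PRR agonist was added and cells incubated overnight. Supernatant NF-κB (SEAP, QUANTI-Blue, 620 nm absorbance) and IRF (Lucia luciferase, QUANTI-Luc, luminescence) signals were divided by the mean agonist-only control on the same plate to give fold change. Two replicate plates were averaged, with errors by propagation.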

[2] = system: RAW-Dual (murine macrophage reporter line); experiment: IRF reporter (Lucia luciferase) activity fold change vs agonist alone; higher = enhanced IRF activity
Procedure, shortened: as §1

[3] = system: RAW-Dual (murine macrophage reporter line); experiment: viability score (confluency relative to resting cells, overnight) (fraction); higher = more viable, active = viable (0.7 or more)
Procedure, shortened: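 RAW-Dual macrophages in 384-well plates were treated overnight with compound at 10 μM final. IncuCyte imaging recorded confluency, and IncuCyte software built two confluency masks across every imaged well. The viability score expresses confluency relative to resting cells and was judged against a cutoff, which a compound met only if both masks exceeded 70% of resting cells.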

[4] = agonist: CpG ODN 1826 0.5 ug/mL

SMILES | NF-kB reporter [1, 4] | NF-kB reporter ([1]; agonist: LPS 0.1 ug/mL) | NF-kB reporter ([1]; agonist: MPLA […]) | IRF reporter ([2]; agonist: 3'3'-cGAMP 10 ug/mL) | IRF reporter ([2]; agonist: LPS 0.1 ug/mL) | IRF reporter ([2]; agonist: MPLA […]) | viability score [3]
C=C(Br)Cn1c(COc2ccccc2)nc2ccccc21 | 0.562 ± 0.098 | 1.06 ± 0.12 | 1.05 ± 0.084 | 1.12 ± 0.036 | 1.19 ± 0.28 | 1.19 ± 0.15 | 0.991 (active)
CN1CCN(S(=O)(=O)c2ccc(-c3ccc(S(=O)(=O)N4CCN(C)CC4)cc3)cc2)CC1 | 0.865 ± 0.048 | 1.06 ± 0.074 | 0.955 ± 0.06 | 1.04 ± 0.043 | 1.45 ± 0.15 | 1.1 ± 0.098 | 0.999 (active)
CC(C)(O)c1ccccc1CC[C@@H](SCC1(CC(=O)O)CC1)c1cccc(/C=C/c2ccc3ccc(Cl)cc3n2)c1 [Prestw-1189] | 1.1 ± 0.084 | 0.765 ± 0.056 | 1.04 ± 0.098 | 1.05 ± 0.048 | 1.27 ± 0.16 | 1.41 ± 0.34 | 0.881 (active)
CCN(CC)CCOC(=O)C(c1ccccc1)C1CCCCC1.Cl (centres undefined) | 1.04 ± 0.08 | 0.861 ± 0.076 | 0.878 ± 0.082 | 1.07 ± 0.033 | 1.31 ± 0.13 | 1.52 ± 0.18 | 0.948 (active)
Cc1c(NC(=S)NC(=O)c2ccccc2[N+](=O)[O-])cccc1-c1nc2ccccc2o1 | 0.898 ± 0.074 | 1 ± 0.073 | 1.05 ± 0.11 | 0.649 ± 0.093 | 1.04 ± 0.15 | 1.07 ± 0.31 | 1 (active)
O=C(O)CN1C(=O)c2cccc3cccc(c23)C1=O | 1.11 ± 0.083 | 0.935 ± 0.053 | 1.01 ± 0.039 | 0.934 ± 0.053 | 0.911 ± 0.14 | 0.956 ± 0.22 | 0.998 (active)
CSC1CCN(C(=O)Nc2ccc(C)c(C)c2)C1 (centres undefined) | 1.03 ± 0.38 | 0.953 ± 0.11 | 0.985 ± 0.063 | 0.906 ± 0.038 | 0.954 ± 0.17 | 1.09 ± 0.11 | 0.999 (active)
COc1ccc([C@H]2CNC(=O)C2)cc1OC1CCCC1 | 2.61 ± 0.4 | 2.21 ± 0.38 | 1.9 ± 0.14 | 0.902 ± 0.039 | 1.03 ± 0.22 | 1.41 ± 0.15 | 0.982 (active)
CN1CCN(CCC=C2c3ccccc3Sc3ccc(S(=O)(=O)N(C)C)cc32)CC1 | 0.935 ± 0.071 | 1.04 ± 0.12 | 1.01 ± 0.051 | 0.856 ± 0.057 | 0.978 ± 0.078 | 0.872 ± 0.076 | 0.991 (active)
CSc1nnc2c(n1)[nH]c1c(C)cccc12 | 1.01 ± 0.082 | 0.931 ± 0.096 | 0.904 ± 0.098 | 0.989 ± 0.066 | 1.31 ± 0.25 | 1.42 ± 0.33 | 1.02 (active)
CCN(CC)c1ccc(C=NNC(=O)c2ccncc2)c(O)c1 | 2.56 ± 0.2 | 1.66 ± 0.13 | 5.41 ± 0.24 | 0.888 ± 0.12 | 1.29 ± 0.084 | 1.35 ± 0.14 | 0.695 (inactive)
O=C(OCCN1CCCCC1)c1ccc(O)cc1 | 1.01 ± 0.081 | 1.06 ± 0.07 | 1.03 ± 0.04 | 1.08 ± 0.077 | 1.03 ± 0.047 | 1.07 ± 0.18 | 1 (active)
N#Cc1c(NC(=O)c2cccc3ccccc23)sc2c1CCCC2 | 1.67 ± 0.13 | 0.863 ± 0.073 | 1.14 ± 0.12 | 0.616 ± 0.019 | 1.35 ± 0.18 | 1.48 ± 0.23 | 0.879 (active)
CC(C)(C)C1CCC(OC(=O)CCC(=O)O)CC1 (centres undefined) | 0.999 ± 0.16 | 0.931 ± 0.073 | 0.903 ± 0.087 | 1.07 ± 0.049 | 1.32 ± 0.21 | 1.32 ± 0.24 | 0.997 (active)
CC(NC(=O)COc1ccc(C=NNC(=O)c2ccccc2O)cc1)c1ccccc1 (centres undefined) | 1.05 ± 0.13 | 1.03 ± 0.065 | 1.02 ± 0.061 | 0.985 ± 0.028 | 1.63 ± 0.23 | 1.2 ± 0.1 | 1.01 (active)
Cc1ccc(C(=O)NC(=Cc2cccc3ccccc23)C(=O)N2CCCC2)cc1 | 0.957 ± 0.075 | 1.03 ± 0.067 | 0.974 ± 0.086 | 0.966 ± 0.042 | 1.31 ± 0.23 | 1.15 ± 0.22 | 1.01 (active)
CCN(CC)CC(=O)Nc1c(C)cccc1C.Cl | 1.03 ± 0.079 | 0.968 ± 0.063 | 1.03 ± 0.051 | 0.89 ± 0.075 | 0.927 ± 0.039 | 0.865 ± 0.11 | 0.997 (active)
O=C(C=Cc1ccc2c(c1)OCO2)NCc1ccccn1 | 0.994 ± 0.16 | 1.08 ± 0.089 | 0.897 ± 0.069 | 0.933 ± 0.041 | 1.27 ± 0.27 | 1.28 ± 0.15 | 0.994 (active)
O=C(O)c1cc2ccccc2[nH]1 | 1.02 ± 0.087 | 0.963 ± 0.08 | 1.02 ± 0.024 | 1.02 ± 0.071 | 0.975 ± 0.14 | 0.889 ± 0.23 | 1 (active)
c1cncc(CSc2ccc(-c3ccncc3)nn2)c1 | 0.532 ± 0.17 | 0.711 ± 0.071 | 0.919 ± 0.062 | 0.53 ± 0.037 | 0.647 ± 0.079 | 0.58 ± 0.13 | 0.892 (active)
Cc1ccc2[nH]c3nc(C)cc(C)c3c(=O)c2c1 | 0.967 ± 0.16 | 1.08 ± 0.091 | 0.993 ± 0.12 | 1.01 ± 0.052 | 1.25 ± 0.25 | 1.31 ± 0.21 | 0.704 (active)
CNCc1cc(-c2ccccc2F)n(S(=O)(=O)c2cccnc2)c1.O=C(O)/C=C/C(=O)O | 0.612 ± 0.05 | 1.04 ± 0.076 | 0.98 ± 0.021 | 0.931 ± 0.054 | 0.97 ± 0.056 | 0.855 ± 0.089 | 0.999 (active)
O=[N+]([O-])c1ccc2nc(Cl)sc2c1 | 1.71 ± 0.13 | 0.49 ± 0.039 | 0.338 ± 0.032 | 0.159 ± 0.02 | 0.223 ± 0.083 | 0.0921 ± 0.025 | 0.638 (inactive)
CC(C)c1nc(CN(C)C(=O)N[C@H](C(=O)N[C@@H](Cc2ccccc2)C[C@H](O)[C@H](Cc2ccccc2)NC(=O)OCc2cncs2)C(C)C)cs1 | 0.57 ± 0.047 | 0.468 ± 0.036 | 0.8 ± 0.053 | 1.04 ± 0.14 | 0.993 ± 0.049 | 0.92 ± 0.096 | 1 (active)
COc1cc2c(cc1OC)C(=O)C(CC1CCN(Cc3ccccc3)CC1)C2 (centres undefined) | 0.586 ± 0.14 | 0.954 ± 0.058 | 1.05 ± 0.066 | 0.797 ± 0.027 | 0.813 ± 0.096 | 0.897 ± 0.11 | 0.99 (active)
O=c1[nH][nH]c(=O)c2c(N=Cc3cc4c(cc3[N+](=O)[O-])OCO4)cccc12 | 0.878 ± 0.082 | 0.823 ± 0.074 | 0.961 ± 0.096 | 0.983 ± 0.031 | 1.13 ± 0.18 | 1.22 ± 0.28 | 0.995 (active)
NC(=O)c1c(NC(=O)CN2C(=O)C(=Cc3ccc(Cl)cc3Cl)SC2=S)sc2c1CCCC2 | 0.936 ± 0.081 | 1.07 ± 0.067 | 0.885 ± 0.058 | 0.841 ± 0.028 | 1.23 ± 0.092 | 1.03 ± 0.29 | 0.997 (active)
